Laboratory results published in PubChem BioAssay (EPA / NIEHS).
Inconclusive results are not listed. Some compounds were tested as several samples or in several runs, with calls that do not always agree. The source made the active and inactive calls. How the source made its calls, unless noted: active means hit-call score of the fitted dose curve at least 0.9, where 1 is the maximum; inactive means score below 0.9.

Columns and labels:
[1] = read-out: Interleukin-8 (IL8), CXCL8 (gene 3576); assay: BSK_3C_IL8: BioMAP Diversity Plus: 3C Assay for Interleukin-8 (IL8) Biomarker Activity (AID 2283020); conditions: primary human endothelial cells (HUVEC); actives raise or lower the signal
How it was run: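 HUVEC, 3C stimulation; 24 h compound exposure; IL-8 read by ELISA; gain or loss of signal fitted relative to DMSO control.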

[2] = read-out: Monokine induced gamma interferon (MIG), CXCL9 (gene 4283); assay: BSK_3C_MIG: BioMAP Diversity Plus: 3C Assay for Monokine induced gamma interferon (MIG) Biomarker Activity (AID 2283021); conditions: primary human endothelial cells (HUVEC); actives raise or lower the signal;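 on AC50: MIG protein level measured by immunoassay in the treated endothelial cultures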
How it was run: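 HUVEC, 3C system; 24 h chemical exposure; MIG by ELISA; bidirectional fit vs DMSO baseline.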

[3] = BSK_3C_SRB: Viability Assessment in the BioMAP Diversity Plus: 3C Assay (AID 2283023); conditions: primary human endothelial cells (HUVEC);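 further: fitted both ways against DMSO so a hit may be signal rise or drop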
How it was run: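 Human umbilical vein endothelial cells in the 3C system, treated 24 h. Total protein measured by 0.1% sulforhodamine B staining after 10% TCA fixation, read at 560 nm; bidirectional fit versus DMSO.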

[4] = read-out: Matrix Metallopeptidase 1 (MMP1), MMP1 (gene 4312); assay: BSK_BE3C_MMP1: BioMAP Diversity Plus: BE3C Assay for Matrix Metallopeptidase 1 (MMP1) Biomarker Activity (AID 2283024); conditions: primary human bronchial epithelial cells; actives raise or lower the signal
How it was run: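 ELISA read-out of MMP1 in human lung bronchial epithelial primary cultures, 24 h post-dose; bidirectional curve fit vs DMSO baseline, gain or loss of signal scored.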

[5] = BSK_3C_Vis: BioMAP Diversity Plus: 3C Assay for Morphology Visualization (AID 2283025); conditions: primary human endothelial cells (HUVEC);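 further: fitted both ways so gain or loss versus DMSO counts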;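 on AC50: light microscopy image of cell morphology used as background control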
How it was run: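 HUVEC, 3C system; light microscopy of morphology at 24 h post-dose. Bidirectional fit vs DMSO baseline. Secondary readout, background-control function.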

[6] = read-out: Pselectin, SELP (gene 6403); assay: BSK_4H_Pselectin: BioMAP Diversity Plus: 4H Assay for Pselectin Biomarker Activity (AID 2283026); conditions: primary human endothelial cells (HUVEC); actives raise or lower the signal
How it was run: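 HUVEC, 24 h chemical exposure; P-selectin read by ELISA. Bidirectional curve fit vs DMSO baseline; gain or loss of signal scored.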

[7] = BSK_4H_SRB: Viability Assessment in the BioMAP Diversity Plus: 4H Assay (AID 2283027); conditions: primary human endothelial cells (HUVEC);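 further: cells exposed to compound for 24 h before staining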;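 on AC50: curves fitted both ways versus DMSO so AC50 may be loss or gain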
How it was run: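 Cytotoxicity readout: sulforhodamine B (0.1%) staining of total protein after 10% TCA fixation, measured at 560 nm in human umbilical vein endothelium at 24 h. DMSO set the baseline; fitting was bidirectional.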

[8] = BSK_BE3C_SRB: Viability Assessment in the BioMAP Diversity Plus: BE3C Assay (AID 2283028); conditions: primary human bronchial epithelial cells
How it was run: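 Human bronchial epithelial primary cells in confluent culture, 24 h after chemical dosing; total protein by 0.1% SRB staining after 10% TCA fixation, read at 560 nm. Bidirectional fitting versus DMSO baseline.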

[9] = read-out: Thrombomodulin, THBD (gene 7056); assay: BSK_3C_Thrombomodulin: BioMAP Diversity Plus: 3C Assay for Thrombomodulin Biomarker Activity (AID 2283029); conditions: primary human endothelial cells (HUVEC); actives raise or lower the signal
How it was run: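 HUVEC, 3C conditions; compound 24 h; thrombomodulin by ELISA; bidirectional curve fit vs DMSO baseline; parallel SRB total-protein staining for cytotoxicity.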

[10] = target: human Vitamin D Receptor (VDR), VDR (gene 7421) (UniProt P11473); assay: ATG_VDR_TRANS: Attagene TRANS-FACTORIAL HepG2 Assay for human Vitamin D Receptor (VDR) (AID 2283022; active means hit-call score of the fitted dose curve at least 0.9, where 1 is the maximum)
How it was run: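 HepG2 cells were transiently transfected with GAL4-UAS reporter units and a chimeric VDR-Gal4 construct, then dosed for 24 hours. Reporter mRNA was quantified by RT-PCR, fluorescent labeling, HpaI digestion and capillary electrophoresis; gain of signal analysed vs DMSO.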

human Vitamin D Receptor (VDR), VDR (gene 7421), sequence (P11473 whole entry, looked up, the tested form may be a part): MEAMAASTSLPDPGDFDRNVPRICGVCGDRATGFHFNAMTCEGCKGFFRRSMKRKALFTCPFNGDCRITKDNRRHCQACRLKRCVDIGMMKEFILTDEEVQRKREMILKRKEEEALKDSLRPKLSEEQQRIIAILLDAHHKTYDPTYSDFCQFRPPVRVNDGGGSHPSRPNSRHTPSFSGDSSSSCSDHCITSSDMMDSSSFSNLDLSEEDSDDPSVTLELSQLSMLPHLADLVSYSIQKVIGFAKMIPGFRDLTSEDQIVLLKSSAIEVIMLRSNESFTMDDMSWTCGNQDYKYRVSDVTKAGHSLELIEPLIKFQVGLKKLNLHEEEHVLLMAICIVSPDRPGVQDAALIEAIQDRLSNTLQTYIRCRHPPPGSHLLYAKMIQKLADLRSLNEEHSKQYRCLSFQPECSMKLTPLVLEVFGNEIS

Which results are given for CC(c1cc(C(C)(C)C)cc(C(C)(C)C)c1O)c1cc(C(C)(C)C)cc(C(C)(C)C)c1O?
outcome [1]: inactive; outcome [2]: inactive; outcome [3]: inactive; outcome [4]: inactive; outcome [5]: inactive; AC50 [6]: 0.965 µM (active); outcome [7]: inactive; outcome [8]: inactive; outcome [9]: inactive

What does the source list for Oc1ccccc1Cc1ccccc1O?
outcome [1]: inactive; outcome [2]: inactive; outcome [10]: inactive; outcome [3]: inactive; outcome [4]: inactive; outcome [6]: inactive; outcome [8]: inactive; AC50 [9]: 11.7 µM (active); outcome [9]: inactive

Which outcome [1] does the source give for C=CC(=O)NCOCCCC here?
The outcome was “inactive”.

And the outcome [2]?
Its outcome is “inactive”.

And the outcome [10]?
The outcome was “inactive”.

And the outcome [3]?
Its outcome is “inactive”.

And the outcome [4]?
Its outcome is “inactive”.

And the outcome [5]?
The outcome was “inactive”.

What about the outcome [6] of the same compound?
The outcome was “inactive”.

And the outcome [8]?
Its outcome is “inactive”.

What about the outcome [9] of the same compound?
The outcome was “inactive”.

Which outcome [1] does the source give for CCOC(=O)C1=NN(c2ccc(Cl)cc2Cl)C(C)(C(=O)OCC)C1 (stereo not drawn) here?
The outcome was “inactive”.

And the outcome [2]?
The outcome was “inactive”.

What about the AC50 [3] of the same compound?
Its AC50 is 20 µM (active).

And the outcome [4]?
Its outcome is “inactive”.

What about the AC50 [5] of the same compound?
Its AC50 is 37.5 µM (active).

What about the outcome [6] of the same compound?
The outcome was “inactive”.

What about the AC50 [7] of the same compound?
The AC50 was 12.4 µM (active).

And the outcome [8]?
The outcome was “inactive”.

And the outcome [9]?
Its outcome is “inactive”.

With CC(C)[N+](C)(CCOC(=O)C1c2ccccc2Oc2ccccc21)C(C)C as the compound, how does the outcome [1] read?
Its outcome is “inactive”.

And the outcome [2]?
The outcome was “inactive”.

What about the outcome [10] of the same compound?
Its outcome is “inactive”.

What about the outcome [3] of the same compound?
Its outcome is “inactive”.

And the outcome [4]?
The outcome was “inactive”.

And the outcome [5]?
Its outcome is “inactive”.

What about the outcome [6] of the same compound?
The outcome was “inactive”.

What about the outcome [8] of the same compound?
The outcome was “inactive”.

What about the outcome [9] of the same compound?
The outcome was “inactive”.

For CCCCCCOC(=O)CCCCC(=O)OCCCCCC, which outcome [1] is on record?
The outcome was “inactive”.

What about the outcome [2] of the same compound?
The outcome was “inactive”.

What about the outcome [10] of the same compound?
The outcome was “inactive”.

And the outcome [3]?
The outcome was “inactive”.

What about the outcome [4] of the same compound?
Its outcome is “inactive”.

What about the outcome [5] of the same compound?
Its outcome is “inactive”.

And the outcome [6]?
Its outcome is “inactive”.

And the outcome [7]?
The outcome was “inactive”.

What about the outcome [8] of the same compound?
Its outcome is “inactive”.

And the outcome [9]?
Its outcome is “inactive”.

Which results are given for C=CC(=O)OCCCCCCOC(=O)C=C?
AC50 [1]: 12.3 µM (active); AC50 [2]: 20 µM (active); outcome [10]: inactive; AC50 [3]: 20 µM (active); outcome [4]: inactive; AC50 [5]: 12.9 µM (active); AC50 [6]: 10.3 µM (active); outcome [8]: inactive; outcome [9]: inactive

With CCCCCCCO as the compound, how does the outcome [1] read?
The outcome was “inactive”.

What about the outcome [2] of the same compound?
Its outcome is “inactive”.

What about the outcome [3] of the same compound?
The outcome was “inactive”.

What about the outcome [4] of the same compound?
Its outcome is “inactive”.

What about the outcome [5] of the same compound?
Its outcome is “inactive”.

And the outcome [6]?
Its outcome is “inactive”.

And the outcome [7]?
The outcome was “inactive”.

What about the outcome [8] of the same compound?
The outcome was “inactive”.

What about the outcome [9] of the same compound?
The outcome was “inactive”.
